Results: PubChem BioAssay AID463187 (University of Pittsburgh Molecular Library Screening Center, 2010)
In all, about 220,000 compounds went through this assay and about 1,500 (0.68%) were called active.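 How the source made its calls: active means Hck-Nef kinase inhibition above about 50% (limit read from the data); inactive means inhibition below that limit.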 Only a selection was taken, and actives are over-represented in it overall.

What follows are compounds tested against Tyrosine-protein kinase HCK (Homo sapiens) (UniProt P08631) (assay: inhibitors of Nef-activated human Hck kinase, primary screen, biochemical, Z-Lyte FRET, 384-well, Hck-YEEI (AID 463187;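 further: 0% = DMSO with Hck plus Nef and 100% = Hck alone without Nef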)). Conditions: Recombinant Hck-YEEI plus Nef, Z-Lyte FRET kinase assay; at 20 µM; stronger effect = higher value.
Tyrosine-protein kinase HCK (Homo sapiens), sequence (P08631 whole entry, looked up): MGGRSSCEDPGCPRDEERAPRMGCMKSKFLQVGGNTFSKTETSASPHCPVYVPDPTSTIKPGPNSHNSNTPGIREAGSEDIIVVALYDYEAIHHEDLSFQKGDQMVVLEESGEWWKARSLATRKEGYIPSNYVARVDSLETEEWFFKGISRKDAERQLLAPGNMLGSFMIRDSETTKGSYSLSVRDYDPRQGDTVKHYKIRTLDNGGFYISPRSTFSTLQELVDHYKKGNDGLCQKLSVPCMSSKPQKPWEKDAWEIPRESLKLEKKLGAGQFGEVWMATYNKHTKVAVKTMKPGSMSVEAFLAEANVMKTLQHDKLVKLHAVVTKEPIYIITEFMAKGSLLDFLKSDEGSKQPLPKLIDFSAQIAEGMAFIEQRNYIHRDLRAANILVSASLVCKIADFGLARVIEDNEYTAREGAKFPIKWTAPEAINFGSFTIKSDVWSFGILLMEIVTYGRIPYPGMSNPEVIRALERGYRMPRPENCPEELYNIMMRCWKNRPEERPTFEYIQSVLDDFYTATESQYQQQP

Compound	inhibition
O=C(O)CCn1cc(/C=C/C(=O)c2ccc(Cl)cc2)c(-c2cccc(Br)c2)n1	55% (active)
CC1(C)CC(=O)C(C2c3ccccc3S(=O)(=O)c3ccccc32)C(=O)C1	2.74% (inactive)
CC(C)C[C@H](CO)Nc1nc(N(C)c2cccc(Cl)c2)c2ncn(C(C)C)c2n1	29.9% (inactive)
CC(C)n1c(CN2CCN(Cc3ccccc3)CC2)nc2ccccc21	5.34% (inactive)
Cc1ccc(CSc2nnc(-c3cnccn3)n2C)cc1	20.9% (inactive)
CCc1ccc(C(=O)CSc2nnc(C)c(=O)[nH]2)cc1	10.1% (inactive)
CCOC(=O)c1cc2c(=O)n3ccccc3nc2n(CC(C)C)c1=NC(=O)c1c(-c2c(F)cccc2Cl)noc1C	8.32% (inactive)
Cc1nn(C)cc1CNC(=O)Nc1ccc(Cl)cc1	12.3% (inactive)
O=c1cc(-c2ccccc2)[nH]c2cc(F)ccc12	2.23% (inactive)
CC(=O)Oc1ccc2c(C)c(CC(C)O)c(=O)oc2c1 (configuration not stated)	81.8% (active)
CCC(CC)C(=O)Nc1ccc(S(=O)(=O)Nc2nccs2)cc1	15.9% (inactive)
Cc1cc(/C=N/n2cnnc2)c(C)n1-c1cccc(C(=O)O)c1	-0.934% (inactive)
O=C1c2ccccc2S(=O)(=O)N1CC(O)Cn1c2ccccc2c2ccccc21 (configuration not stated)	0.294% (inactive)
COc1ccc(N(CC(=O)NC2CCCC2)C(=O)CS(=O)CC(=O)Nc2ccc3c(c2)OCO3)cc1 (configuration not stated)	20.7% (inactive)
NC(=O)Nc1ccccc1C(=O)NCCc1ccccc1	1.58% (inactive)
Cc1cc(C)c2c(n1)nn1c(N3CCN(c4cccc(Cl)c4)CC3)cc(C)nc21	35.2% (inactive)
CCC(O)C1CCN(Cc2cn(-c3ccc(OC)cc3)nc2-c2cccc(F)c2)CC1 (configuration not stated)	-11.2% (inactive)
CC(C)OC(=O)Cn1nc(C(F)(F)F)c2c1CCCC2	22.4% (inactive)
O=C(CN1C(=O)/C(=C\c2ccccc2F)SC1=S)Nc1nc2ccccc2s1	4.36% (inactive)
COC/C=C/C1=CC2=CC(=O)C(C)(OC(=O)CCC(=O)OC)C(=O)C2=CO1 (configuration not stated)	51.9% (active)
Cc1[nH]nc(-c2ccc(OCc3cnn(-c4ccccc4)c3)cc2O)c1Oc1ccc(Cl)cc1	0.631% (inactive)

Compound	inhibition
COc1ccc(CCn2c(=N)c(C(=O)NCc3ccco3)cc3c(=O)n4cccc(C)c4nc32)cc1	7.77% (inactive)
O=C(Cc1ccccc1)Nc1cccc(C(=O)N/N=C/c2ccco2)c1	54.9% (active)
COc1ccccc1N=Cc1c(O)c2ccccc2oc1=O	0.48% (inactive)
Cc1ccc(OCCCC(=O)NC(C)c2ccccc2)c(C)c1 (configuration not stated)	-1.04% (inactive)
OCc1nc(CO)n(Cc2ccccc2)n1	0.365% (inactive)
Cc1ccc(NC(=O)CN(C)CC(=O)Nc2cccc(F)c2)cc1[N+](=O)[O-]	-0.303% (inactive)
O=C(COC(=O)c1ccccc1NC(=O)c1ccco1)Nc1ccc2c(c1)OC(F)(F)O2	5.95% (inactive)
COc1cccc(/C=C2\SC(=N)N(c3ccc(F)cc3)C2=O)c1	26.2% (inactive)
CCc1ccccc1N1CN(Cc2ccco2)CNC1=S	3.91% (inactive)
COc1cccc(CN(C)CC(=O)Nc2ccccc2C(=O)Nc2ccccc2)c1	4.04% (inactive)
Cc1ccc(CSCC(N)C(=O)O)cc1 (configuration not stated)	1.34% (inactive)
O=C(Nc1ccc(S(=O)(=O)Nc2nccs2)cc1)c1cc(=O)[nH]c2ccccc12	8.68% (inactive)
Cc1cc(C)c2nc(-c3cccnc3)cc(C(=O)Nc3ccc(S(=O)(=O)Nc4onc(C)c4C)cc3)c2c1	62.9% (active)
Cc1ccc(-n2ncc3c(=O)n(-c4ccc(C)c(C)c4)c(-c4ccco4)nc32)cc1	-0.384% (inactive)
Cc1ccc2nc(-c3ccncc3)cc(C(=O)Nc3ccc4c(c3)OCCO4)c2c1	-4.23% (inactive)
Cc1nc2ccccc2n1CC(=O)N/N=C/c1cccnc1	24.3% (inactive)
O=C(NNC(=O)c1cccnc1)Nc1ccccc1	-0.546% (inactive)
Cc1ccc(CCC(=O)Nc2ncc(Cc3cc(Cl)ccc3Cl)s2)o1	6.19% (inactive)
O=C1Oc2ccccc2C(=O)/C1=C/c1ccccc1O	80.6% (active)
COc1ccc(C(=O)Nc2ccc(S(=O)(=O)Nc3onc(C)c3C)cc2)cc1OC	2.01% (inactive)
CCCCN(CCCC)CC(O)Cn1c2ccccc2c(=O)c2ccccc21 (configuration not stated)	119% (active)

Compound	inhibition
Cc1ccc(-c2cc(C(=O)NCc3cn(C)nc3C)c3cc(Br)ccc3n2)cc1	50.4% (active)
CCc1cccc2c(=O)c(C(=O)NCCCOC)c[nH]c12	-18.3% (inactive)
CNc1ccc(SC#N)cc1	33.3% (inactive)
C/C(CC(=O)Nc1ccc(C)cc1C)=N\NC(=O)C(C)C	14.7% (inactive)
C=C(C)COc1ccc(-c2n[nH]c(C)c2-c2ccccc2)c(O)c1	-0.0537% (inactive)
COc1cccc(C2Nc3cccc4cccc(c34)N2)c1	21.8% (inactive)
CCCC(=O)Nc1nc2ccc(NC(=O)c3c(F)c(F)c(OC)c(F)c3F)cc2s1	13.4% (inactive)
COc1cccc(CNC(=O)CCC2CCCN(C(=O)c3ccoc3C)C2)c1 (configuration not stated)	1.1% (inactive)
O=[N+]([O-])c1cccc(Nc2c3ccccc3nc3ccccc23)c1	64.5% (active)
Cc1sc2c(c1C)c(=O)n(-c1ccccc1)c(=O)n2CC(=O)NCC1CCCO1 (configuration not stated)	-19.9% (inactive)
CN(C)S(=O)(=O)c1cccc(-c2nn(-c3ccccc3)cc2/C=C2\SC(=S)N(CC(=O)O)C2=O)c1	56.2% (active)
CCn1c(=N)c(S(=O)(=O)c2ccc(F)cc2)cc2c(=O)n3ccccc3nc21	11.1% (inactive)
O=C1/C(=C/c2cccs2)CCC1C1CCCC1 (configuration not stated)	26% (inactive)
O=[N+]([O-])c1ccccc1N/N=C1\CCc2ccccc21	-4.18% (inactive)
CC(C)(C)OC(=O)NCCCCCC(=O)N/N=C/c1coc2ccccc2c1=O	76.3% (active)
CC(C)Oc1ccc(C(=O)NC(C)(C)CO)cc1	4.72% (inactive)
C=CCOc1c2ccc(C(=O)N(CC)c3ccc(OC)cc3)cc2nn1C	-0.652% (inactive)
CCS(=O)(=O)c1ccc2c(c1)N(S(=O)(=O)c1ccccc1)CC(C(=O)O)O2 (configuration not stated)	1.06% (inactive)
Cc1cc(/C=N/Nc2ccc([N+](=O)[O-])cn2)c(C)n1-c1cccc(C(=O)O)c1	58.6% (active)
O=C(NC1CCCCCC1)c1cccnc1Sc1ccc(Cl)cc1	2.04% (inactive)
